Sampled rows, rich in hits. Any-hit rate of the full collection: about 3.2%.
Mcl1-Noxa inh – disrupts binding of human Mcl-1 to Noxa peptide; Q07820; TR-FRET Mcl-1/Noxa peptide binding, 2 h; inhibition, % at 21.7 µM; hit rate 1.5% among 220,000; AID 1022;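 active = compounds that cut the protein-peptide binding signal by more than 50% relative to plate controls in a single-dose test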;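 note: His-tagged Mcl-1 with rhodamine Noxa BH3 peptide and terbium anti-His antibody; 0% = Mcl-1 plus Noxa peptide wells and 100% = peptide-only wells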
Target sequence (Q07820 whole entry, looked up): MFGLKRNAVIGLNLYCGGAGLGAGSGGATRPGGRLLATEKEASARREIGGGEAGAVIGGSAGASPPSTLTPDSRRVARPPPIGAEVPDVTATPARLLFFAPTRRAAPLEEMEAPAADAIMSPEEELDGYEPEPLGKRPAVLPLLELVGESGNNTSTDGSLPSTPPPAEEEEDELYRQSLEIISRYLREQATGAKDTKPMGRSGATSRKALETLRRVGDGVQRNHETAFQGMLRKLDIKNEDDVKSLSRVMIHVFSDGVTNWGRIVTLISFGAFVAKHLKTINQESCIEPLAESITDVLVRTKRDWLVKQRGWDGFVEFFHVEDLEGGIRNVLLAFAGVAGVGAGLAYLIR
Mcl1-Bid inh – disrupts binding of human Mcl-1 to Bid peptide | TR-FRET Mcl-1/Bid-Dy647 peptide binding, 1536-well | hit rate 0.97% among 220,000 | Q07820 | inhibition, % at 21.7 µM;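 active = compounds that cut the binding signal by more than half at the single screening dose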;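 note: His-tagged Mcl-1 with europium anti-His antibody binding Bid BH3 peptide; 0% = Mcl-1 plus peptide wells and 100% = peptide-only wells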
Bim-Mcl-1 – human Bim-Mcl-1 interaction inhibition | Bead-based flow cytometry, Bim peptide-Mcl-1 binding | Q07820 | AID 1009 | inhibition, % at 10 µM | hit rate 0.1% among 190,000; in the data active = inhibition above about 40%;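 note: 0% = no compound tracer wells and 100% = peptide blocker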
14-3-3 Bad PPI – disrupts binding of bovine 14-3-3 zeta to phospho-Bad peptide | P63103 | TR-FRET 14-3-3zeta/Dy647-pBad peptide displacement, 1 h | inhibition, % at 21.7 µM | hit rate 0.71% among 220,000 | AID 781;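 active = inhibition above about 70%, limit read from the data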;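 note: 0% = full 14-3-3 plus peptide FRET controls and 100% = background without 14-3-3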
p47phox inh – inhibitors of human p47phox binding; P14598; p47phox/p22phox peptide binding, fluorescence polarization, 2 h; inhibition, % at 24.7 µM; hit rate 0.53% among 220,000; AID 1274;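 active = inhibition above about 30%, limit read from the data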;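 note: 0% = p47phox with labelled peptide and 100% = labelled peptide alone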
* hit, by the source's call; nt = not tested or not shown.

SMILES | Mcl1-Noxa inh | Mcl1-Bid inh | Bim-Mcl-1 | 14-3-3 Bad PPI | p47phox inh
O=C(O)CCC(=O)NCCC1=c2ccccc2=N/C1=C\c1c(O)n(Cc2ccc(F)cc2)c(=S)[nH]c1=O | 103.5* | 100.2* | nt | 74.7* | -238.5
O=C(O)CP(=O)(O)c1ccc(Cl)cc1 | 4.0 | -2.2 | 0.0 | 45.6 | 5.2
CN(C)c1ccc(/C=C/C=C2/C(=O)NC(=O)N(c3ccccc3)C2=O)cc1 | 58.2* | 51.5* | 1.0 | 43.6 | -67.7
CC(=O)c1c(C)n(Cc2ccccc2Cl)c2ccc(O)cc12 | 17.1 | -3.4 | -1.0 | -2.8 | 115.3*
CC(C)CCNC(=O)c1c(N)n(Cc2ccc3c(c2)OCO3)c2nc3ccccc3nc12 | 30.0 | 26.3 | 4.0 | -12.5 | -17.6
Cc1ccc(/C=C2/C(=O)NC(=O)N(Cc3ccc(F)cc3)C2=O)o1 | 0.8 | -27.6 | nt | -2.5 | -107.6
COc1ccc(CCNC(=O)COC(=O)Cc2ccccc2)cc1 | 7.2 | 78.0* | -7.0 | -5.0 | -7.5
CC(C)(C)n1c(O)c(C=Nc2ccc3c(c2)CCC3)c(=O)[nH]c1=O | 71.4* | -6.7 | -3.0 | -3.6 | -3.8
CC(C)c1ccc(N2C(=O)NC(=O)/C(=C/c3cnc(-c4ccccc4)nc3)C2=O)cc1 | 61.0* | -7.5 | -4.0 | 10.4 | 0.1
CN1C(=O)C(Cc2ccsc2)C(=O)N(C)C1=O | 12.4 | -64.6 | 0.0 | 25.9 | -16.7
O=c1[nH]c(=O)n(-c2cccc3ccccc23)c(O)c1/C=N/N1CCCCCC1 | 7.9 | -100.9 | nt | -2.5 | -9.0
CCOP(=O)(OCC)C(NC(=O)c1ccc(Cl)cc1)=C(Cl)Cl | nt | -23.6 | -2.0 | 11.5 | -0.6
O=c1c2ccccc2nc(CNc2ccccc2)n1-c1ccccc1 | -0.4 | -30.6 | nt | 0.2 | -20.2
COc1ccc(OC)c(-n2c(O)c(C=Nc3c(C)n(C)n(-c4ccccc4)c3=O)c(=O)[nH]c2=S)c1 | 9.3 | -39.7 | nt | -10.6 | -100.9
CC(C)c1ccc(N=Cc2c(O)n(C3CC3)c(=S)[nH]c2=O)cc1 | -2.5 | -15.0 | nt | 5.7 | -8.8
O=C1/C(=C\c2ccc(Cl)c(Cl)c2)N2CCC1CC2 | 9.8 | 54.3* | nt | -9.4 | -13.2
O=C1NC(=S)N(C2CC2)C(=O)/C1=C/c1ccc2c(c1)CCN2CCCCl | 109.5* | 88.0* | -1.0 | 15.5 | -17.8
CC(=NCc1ccco1)c1c(O)n(-c2ccc(Cl)cc2)c(=O)[nH]c1=O | -3.0 | -8.7 | nt | -1.4 | 6.4
O=C(O)c1sc2cc(Cl)ccc2c1Cl | nt | nt | nt | -4.5 | -8.7
C=C(c1ccccc1)P(=O)(O)O | 29.7 | 13.6 | -5.0 | 28.5 | -0.8
Cc1ccc2c(c1)=C/C(=C\c1c(O)[nH]c(=S)[nH]c1=O)C(=O)N=2 | 56.7* | -20.5 | -2.0 | 19.3 | -2.9
Cc1ccc(-n2nc(C)cc2NC(=O)COc2cc(C)cc3oc(=O)c4c(c23)CCC4)cc1 | 106.0* | 5.7 | -1.0 | 3.8 | -7.8
COC(=O)c1cc(C(O)(C(=O)OC)C(F)(F)F)c(/N=C/N(C)C)s1 (stereo not given) | 19.8 | -14.9 | -3.0 | -1.8 | -8.9
CCCOP(=O)(OCCC)C(NC(=O)c1ccccc1)=C(Cl)Cl | -8.1 | 90.8* | 0.0 | 1.7 | 1.3
C[C@@H]1C(=O)O[C@@H]2[C@H](O)C34[C@@H]5OC(=O)C3(O[C@H]3OC(=O)[C@H](O)C34[C@H](C(C)(C)C)[C@H]5O)[C@@]12O (stereo not given in full) | -14.1 | 2.0 | 0.0 | 9.7 | 1.8
SMILES | Mcl1-Noxa inh | Mcl1-Bid inh | Bim-Mcl-1 | 14-3-3 Bad PPI | p47phox inh
CC(C)C(=O)NC(Oc1ccccc1Cl)C(Cl)(Cl)Cl (stereo not given) | 1.9 | -7.3 | 0.0 | -17.6 | 0.1
CN1C2c3ccccc3C3C4c5ccccc5C(C31)C(C2[N+](=O)[O-])N4C (stereo not given) | -9.2 | -17.1 | nt | -6.2 | 91.8*
Cc1cc(C)c(-n2c(O)c(/C=N/N3CCCCC3c3cccnc3)c(=O)[nH]c2=O)c(C)c1 (stereo not given) | 2.0 | -18.9 | 0.0 | -2.3 | -17.0
CSc1ncc(/C=C2/C(=O)NC(=O)N(c3ccc(C(C)C)cc3)C2=O)cn1 | 38.9 | -31.3 | -2.0 | 0.5 | -7.8
COc1ccc(CN2C(=O)NC(=O)/C(=C/c3ccc([N+](=O)[O-])o3)C2=O)cc1 | 94.8* | 34.5 | 1.0 | 46.3 | -70.6
O=C1NC(=O)N(Cc2ccccc2)C(=O)/C1=C/c1cnc(-c2ccccc2)nc1 | 51.0* | -17.0 | -3.0 | 4.5 | 1.0
CCCn1c(C)cc(C=O)c1C | 15.2 | -23.2 | -2.0 | -12.3 | -4.1
COc1cc(O)c(C(=O)O)c(-c2cc(O)c(O)cc2C)c1 | 92.6* | -35.8 | nt | 3.4 | 6.1
O=C(Cc1ccccc1)Oc1cccc(-n2cnnn2)c1 | 5.0 | 8.2 | 0.0 | -5.8 | -8.0
